Screens as filed in PubChem BioAssay.
Luc counter – Counterscreen for Luciferase (Kinase-Glo TM) Inhibition | Luciferin 4-monooxygenase (Photuris pensylvanica), Q27757 | Kinase-Glo luciferase, ATP luminescence, 8 min | Potency, µM (top dose mostly 38.3 µM), for inactives: at the top dose activity change, negative = inhibition, most hits filed as inhibitors | hit rate 0.28% among 200,000 | AID 1379, 2008; also: % is scaled to controls: 0 for no effect and ±100 for the full control effect; nearly all actives have a fitted effect of over 60% in size
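Compounds were added to a substrate mix at pH 7.2 (50 mM imidazole, 10 uM ATP, within the enzyme's linear range), followed by Kinase-Glo detection reagent; luminescence was measured after 8 minutes at ambient temperature.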
FLuc counter – qHTS profiling assay for firefly luciferase inhibitor/activator using purifed enzyme and Km concentrations of substrates (counterscreen for miR-21 project) | Luciferin 4-monooxygenase (Photinus pyralis), P08659 | purified FLuc, Km substrates, luminescence inhibition | Potency, µM (doses to about 57.5 µM), for the others: at the highest dose activity change, negative = inhibition, actives largely listed as inhibitors | hit rate 6.9% among 360,000 | AID 588342, 2011;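 also: plate controls were vehicle for no effect and reference inhibitor for full effect; nearly all actives have a fitted effect of over 55% in size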
Target sequence (P08659 whole entry, looked up): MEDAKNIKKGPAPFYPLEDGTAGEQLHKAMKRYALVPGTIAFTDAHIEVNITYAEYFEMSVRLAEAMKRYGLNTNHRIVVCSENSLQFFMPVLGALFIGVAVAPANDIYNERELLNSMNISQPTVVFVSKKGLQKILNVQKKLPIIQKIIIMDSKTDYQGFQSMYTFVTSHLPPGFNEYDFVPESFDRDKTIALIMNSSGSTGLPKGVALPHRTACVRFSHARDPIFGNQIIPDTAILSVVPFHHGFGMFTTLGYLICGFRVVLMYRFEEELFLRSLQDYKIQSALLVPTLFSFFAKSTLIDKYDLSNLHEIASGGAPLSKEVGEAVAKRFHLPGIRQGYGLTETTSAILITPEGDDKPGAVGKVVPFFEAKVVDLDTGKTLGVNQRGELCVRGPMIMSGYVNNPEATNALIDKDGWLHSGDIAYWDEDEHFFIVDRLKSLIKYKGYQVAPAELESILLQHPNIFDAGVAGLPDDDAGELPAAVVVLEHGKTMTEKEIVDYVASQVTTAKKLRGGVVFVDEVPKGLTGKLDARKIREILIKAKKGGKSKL
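Biochemical qHTS of compounds, final roughly 60 µM downward over six points, against 10 nM purified firefly luciferase using Km concentrations of substrates (10 uM D-luciferin, 10 uM ATP) in Tris acetate pH 7.5 buffer; luminescence output.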
SMN2 splice up – qHTS Assay for Enhancers of SMN2 Splice Variant Expression; HEK293 SMN2-luciferase splicing reporter, luminescence, 30-36 h; hit rate 2.8% among 210,000; AID 1458, 2008; Potency, µM (highest dose often 46.1 µM), without a hit: top-dose activity change, positive = activation, hits mostly activators; also: % of control where 0% means no effect; nearly all actives have a fitted effect of over 55% in size
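HEK293 cells carry an SMN2 […]–luciferase reporter in which exon 7 inclusion puts luciferase in frame. Cells were plated 10-12 h before compound addition, then incubated 30-36 h at 37C. ONE-Glo luminescence was read; sodium butyrate at 4.5 mM final served as control.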
ELG1 genotox – qHTS screen for small molecules that induce genotoxicity in human embryonic kidney (HEK293T) cells expressing luciferase-tagged ELG1 | AID 504466, 2011 | Potency, µM (titrated, usually from 46 µM), without a hit: top-dose activity change, positive = activation, hits mostly activators | HEK293T ELG1-luciferase reporter, luminescence, 16 h | hit rate 1.3% among 330,000; also: % of control where 0% means no effect; nearly all actives have a fitted effect of over 60% in size
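ELG1-luciferase HEK293T cells, 2,000/well; compound pinned in; 16 hr, 37 °C, 5% CO2; ONE-Glo, 30 min RT; luminescence on CCD imager.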
Rab9 prom act – qHTS Assay for Rab9 Promoter Activators; Huh7 Rab9 promoter-luciferase reporter, luminescence, 24 h; Potency, µM (titrated, usually from 9.22 µM), without a hit: at the highest dose activation, negative = inhibition, most hits filed as activators; hit rate 2.8% among 320,000; also: % of control where 0% means no effect; nearly all actives have a fitted effect of over 60% in size
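Stable Rab9-luc Huh7, 1500 cells/well, 2 h settle; cmpd in DMSO, 24 h, 37 °C/5% CO2; luciferase reagent 10 min RT; luminescence.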
NPC1 promoter act – qHTS Assay for NPC1 Promoter Activators; AID 485313, 2010; Huh7 NPC1 promoter luciferase reporter, 24 h; hit rate 2.4% among 320,000; Potency, µM (series often up to 9.22 µM), without a hit: at the highest dose activation, usual class: activators; also: % of control where 0% means no effect; nearly all actives have a fitted effect of over 60% in size
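Luciferase expression driven by the NPC1 promoter was measured in stably transfected Huh7 cells after a 24 h compound incubation, using a luciferase reagent and a luminescence read.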
* marks the source's active call; other numbers are inactive results; ? = inconclusive; / = not tested or not shown; [ ] = dose if it differs, or a comment. The list is not random: actives were taken first. Their share in the collection is about 7.5%. Calls follow the shape of the dose curve; as a rule, active = well fitted curve in the direction sought with a large enough effect; inconclusive = small, poorly fitted or top-dose-only effect, or another doubt; inactive = no such curve, though single readings can be large; an effect the other way counts as inactive or inconclusive. Potency is read from the fitted curve at half-maximal effect.

SMILES | Luc counter | FLuc counter | SMN2 splice up | ELG1 genotox | Rab9 prom act | NPC1 promoter act
Cc1ccsc1C(=O)Nc1ccc2c(c1)OCCO2 | 10µM* | 1.9µM* | 2.24µM* | 2.06µM* | 0.631µM* | 1.26µM*
Cc1ccc(NC(=S)N(CCN(C)C)Cc2cccs2)cc1 | -3.5% | -0.3% | -19.7% | -4.2% | -1.6% | -8.0%
Clc1ccc(C2Nc3cccc4cccc(c34)N2)cc1 | / | 19µM* | / | -7.6% | 17.2% | 21.9%
Cc1cccc(NC(=O)NC2CCCCCCC2)c1 | / | 10.7µM* | / | ? | 3.55µM* | 1.58µM*
COc1cccc(/C=N/NC(=O)c2nc(-c3ccccc3)cc(-c3ccccc3)n2)c1 | -5.9% | 2.39µM* | -18.3% | -9.0% | 3.0% | -2.1%
O=C(Nc1ccc(NC(=O)C2CC2)nc1)c1cnccn1 | -7.0% | -20.7% | ? | ? | 14.4% | 3.2%
Cc1onc(-c2c(F)cccc2Cl)c1C(=O)N=C(N)N1CCCC1 | / | -0.3% | / | -0.3% | -9.7% | -4.5%
Cc1ccc2nc(NC(=O)c3ccccc3F)sc2c1 | / | 0.477µM* | / | 0.651µM* | ? | 0.316µM*
COc1ccc2oc(C(=O)OCC(=O)NC(C)c3ccccc3)c(C)c2c1 (stereo not given) | / | -8.7% | / | 1.5% | 0.0% | 6.0%
COC(=O)Cn1ncn2c(cc3oc(C)cc32)c1=O | -1.7% | 15.1µM* | ? | ? | 2.51µM* | ?
[O-]/[N+](=C\c1ccc(OC(F)F)cc1)c1ccccc1 | -9.1% | 15.1µM* | -0.6% | 12.1% | ? | ?
Nc1ccccc1SCc1cn2ccccc2n1 | -8.3% | 6.75µM* | 11.2µM* | ? | 1.78µM* | 2.24µM*
O=C(COc1ccccc1)Nc1nc2cc3c(cc2s1)OCCO3 | / | -16.6% | / | ? | 5.4% | -0.2%
CC(C)CN1CCCC2(CCN(C(=O)c3cnccn3)CC2)C1 | -1.3% | / | -0.9% | / | / | /
Cc1ccc(C(=O)COc2ncnc3cc(Cl)ccc23)cc1 | / | ? | / | 9.0% | 25.9% | 26.9%
Cc1[nH]c2ccccc2c1C(=O)/C=C/c1ccccc1Cl | -2.6% | 8.49µM* | 11.2µM* | ? | 3.16µM* | 3.16µM*
C/C(=N/N=C/c1ccccc1O)c1ccccc1O | / | 1.07µM* | / | 6.51µM* | ? | 24.6%
O=C(Oc1ccccc1-c1csnn1)c1cccs1 | -1.0% | 0.5% | 0.1% | -1.3% | 1.4% | -0.6%
COC(=O)C1=C(O)/C(=C\c2ccc(CNC(=O)C(=O)Nc3ccc(C)cc3)o2)N=C1C | 2.4% | 6.75µM* | -20.4% | 8.5% | 0.1% | 0.5%
Cc1csc(NC(=O)CS(=O)(=O)Cc2ccccc2)n1 | 0.3% | -0.2% | 8.8% | 1.7% | -0.8% | 0.7%
O=C(COC(=O)Cn1cnc2ccccc21)Nc1cc2c(cc1Cl)C(=O)c1ccccc1C2=O | -4.7% | ? | 17.8µM* | ? | 2.82µM* | 3.16µM*
COc1cc(/C=N/NC(=O)c2cccnc2)ccc1OC(=O)c1ccco1 | -6.2% | -20.3% | 3.2% | -0.1% | 0.7% | -4.6%
Cc1ccc(OCC(=O)O/N=C(\N)c2ccncc2)c(C)c1 | / | 10.7µM* | / | 14.6µM* | 3.55µM* | 3.16µM*
O=C(Nc1nc2nccc(-c3ccccc3)n2n1)c1ccccc1 | / | ? | / | ? | 2.51µM* | 2.82µM*
Cc1nc2ccc(S(=O)(=O)CCC(=O)Nc3ccc(F)cc3C)cc2s1 | / | 1.4% | / | / | / | /
COC(=O)c1ccc(-n2nnc(-c3nc(-c4ccc5c(c4)OCO5)no3)c2C)cc1 | / | -2.1% | / | / | / | /
CC1CCc2nc(NC(=O)Cc3cccs3)sc2C1 (stereo not given) | -0.2% | 9.53µM* | 14.1µM* | 9.2µM* | 2.24µM* | 3.16µM*
